Measured values reported in the supplement of paper PMC3334620.
Over roughly 33,000 sequences, “E-score (-0.5 to 0.5)” has its median near -0.036; the highest 2% begin near 0.37. For the sample, the highest values were picked, then their nearest neighbours and some sequences at random.

Target: T1, Yer064c (UniProt P40041)
T1 sequence: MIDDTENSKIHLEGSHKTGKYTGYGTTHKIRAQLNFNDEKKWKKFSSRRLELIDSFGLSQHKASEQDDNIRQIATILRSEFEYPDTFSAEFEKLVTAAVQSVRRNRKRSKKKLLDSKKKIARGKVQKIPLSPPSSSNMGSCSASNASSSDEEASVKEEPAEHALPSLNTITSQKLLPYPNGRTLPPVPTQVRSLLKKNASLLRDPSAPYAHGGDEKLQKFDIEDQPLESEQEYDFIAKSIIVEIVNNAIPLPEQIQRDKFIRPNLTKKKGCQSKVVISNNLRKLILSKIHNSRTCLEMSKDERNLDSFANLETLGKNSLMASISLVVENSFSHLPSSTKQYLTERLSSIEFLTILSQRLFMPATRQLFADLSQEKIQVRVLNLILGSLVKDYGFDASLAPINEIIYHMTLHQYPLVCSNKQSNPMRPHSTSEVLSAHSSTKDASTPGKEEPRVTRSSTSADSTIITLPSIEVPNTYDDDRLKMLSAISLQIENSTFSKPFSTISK
Assay: PBM E-score (8-mer binding enrichment) (E-score (-0.5 to 0.5)); higher = stronger / more preferred TF binding
Conditions: protein concentration: 200 nM; construct: GST-full length
Description: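 Universal 'all 10-mer' protein binding microarrays (Agilent AMADID 015681) probed with GST-tagged S. cerevisiae TFs (full-length or DBD) made by in vitro transcription/translation (PURExpress), about 100-200 nM. Bound TF was detected with fluorescent anti-GST. Each ungapped 8-mer (which stands for itself and its reverse complement) is scored by the PBM enrichment score (E-score), a modified Wilcoxon-Mann-Whitney statistic from -0.5 to +0.5, computed with the Universal PBM Analysis Suite. Scale: above 0.35 generally sequence-specific binding.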

Sequence | PBM E-score
CTGACTCC | 0.46
ACGATCCG | -0.0916
CAGTCAGC | 0.406
AGCTAAGG | -0.317
ACTAACAC | 0.315
GTGATTAA | 0.452
ATGGGCGA | 0.0478
AGGTGAAA | 0.0659
AGTAGTCG | 0.381
CGACTCTC | 0.381
GCACCCCC | -0.268
ACTGTTGC | -0.0887
ACGGAGTA | -0.0195
ACCTGCGG | -0.208
ACAGTCAT | 0.453
ACGATACT | -0.155
AGTCAGGA | 0.417
GGACGACC | -0.23
GACTCAAC | 0.472
GTGGCATA | -0.194
CAGATTCA | 0.157
GAGCCATA | 0.366

Sequence | PBM E-score
GGTCATGA | 0.255
GCCTAGGC | -0.179
CCCCTGCC | -0.204
AACTCCCC | 0.0421
AGTCGTGC | 0.371
AGCGATCA | -0.0759
GCCTATCC | -0.207
AAGAGTCC | 0.303
ACGTAGTC | 0.39
CGTCATCC | -0.131
ATCTGGCA | -0.118
CGCTGGTA | -0.0555
GGTCGTAC | -0.205
GACTACCC | 0.42
ACTTAGTG | 0.198
CAAGAGTA | 0.106
GTTGGTGA | 0.115
AGCGACGG | -0.139
ACGACTGG | 0.148
AAGACAAT | -0.0159
CACTCGCC | -0.0244
GCGACTCA | 0.483

Sequence | PBM E-score
ATGGCTTG | -0.159
CCCACATA | 0.0317
ATAGGCAG | -0.0153
CGTCAGAC | -0.124
AATATAAA | 0.0817
ATCAACTA | 0.23
CCTTCTAG | -0.244
CAGGAGTA | 0.0894
CACTCACG | 0.112
ACAAGAGT | 0.149
AGTCAATC | 0.426
AGGGAAGA | -0.0141
ACAAGTCC | -0.047
CCGATTAC | -0.132
AGGCATTG | -0.171
AACTCAGC | 0.022
GCTACTAA | -0.101
CTGATTAC | 0.375
ACGACTAG | 0.359
CGTCGTAG | 0.0225
CAATTCCA | -0.297
TAATATTA | 0.207

Sequence | PBM E-score
TCTCACCA | -0.117
CGGTGGGC | -0.341
AAAGTCGT | 0.258
CACTTTGA | 0.184
TCCCCCGA | -0.176
GAACCAGA | 0.0172
CAAGACTG | 0.175
AGTAATCC | 0.0831
CCTCACCG | -0.033
AGAAGTAT | 0.0717
CGTAATCA | 0.42
AGTAATCG | 0.186
CGACTAAG | 0.399
ATGTGGAG | 0.0652
ACAGGGAG | -0.0887
GACTCTGA | 0.392
CCTGATGC | -0.0643
CCATCATC | -0.01
TATAATAA | 0.115
ACCAAAAA | 0.186
